“And” between values parts separate entries of the source, which are not always exact repeats. Equal entries are not always repeated. Inconclusive results are not listed. The source made the active and inactive calls. Unless noted, calls follow the shape of the dose curve; as a rule, active = well fitted curve in the direction sought with a large enough effect in the repeat runs; inconclusive = weak or mixed curves; inactive = no such curve, though single readings can be large; an effect the other way counts as inactive or inconclusive.
Legend:
[1] = qHTS assay to identify small molecule agonists of the hypoxia (HIF-1) signaling pathway - cell viability counter screen (AID 1224844; calls by dose curve; also: nearly all actives have a fitted effect of over 50% in size)
Summary of the method: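 HRE-bla ME-180; 0.5% dFBS; cpd 17 h, 37C, 5% CO2; CellTiter-Glo lum., 30 min RT, post-FRET read, same wells.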

[2] = qHTS assay to identify small molecule agonists of H2AX (AID 1224845; active = well fitted activation curve with a large enough effect in the signal ratio in the repeat runs, not every such curve was filed as active; the % refers to the signal ratio)
Summary of the method: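 Phospho-H2AX Ser139 measured by HTRF (ex 320 nm; em 665 and 620 nm) after 24 hr antibody incubation. Compounds, 15 concentrations, 0.76% DMSO, were applied to CHO-K1 cells for 3hr at 37C before lysis.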

[3] = qHTS assay to identify small molecule agonists of the hypoxia (HIF-1) signaling pathway (AID 1224846; active = well fitted activation curve with a large enough effect in the signal ratio in the repeat runs, not every such curve was filed as active; the % refers to the signal ratio)
Summary of the method: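 Reporter induction in HRE-bla ME-180 cells is taken as agonism: cells sit 5 hrs after plating, receive compounds or DMSO only, incubate 17 hrs at 37C under 5% CO2, and are loaded with CCF4-AM for beta-lactamase FRET measurement.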

[4] = qHTS assay to identify small molecule agonists of H2AX - cell viability counter screen (AID 1224847; calls by dose curve; also: top concentration of the series differs between compounds; nearly all actives have a fitted effect of over 30% in size)
Summary of the method: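 Quantitative HTS viability measurement: CHO-K1 wild-type cells in serum (10% FBS) medium, short 3 hr drug exposure at 37C with 0.76% DMSO, CellTiter-Glo luminescent detection.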

[5] = qHTS assay to identify small molecule antagonists of the estrogen related receptor (ERR) signaling pathway from Tox21 library (AID 1224848); also: nearly all actives have a fitted effect of over 50% in size
Summary of the method: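 ERR cell line, 2,000 cells/well. 6 h settle, then compound (DMSO) added; 18 h at 37 C; ONE-Glo luminescence after 30 min RT.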

[6] = qHTS RealTime-Glo MT Cell Viability Assay in HEK293 cells - 32 hour (AID 1224868); also: top concentration of the series differs between compounds; nearly all actives have a fitted effect of over 50% in size
Summary of the method: (§1)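 Quantitative high-throughput screen of the Tox21 10K library in HEK293: cells and RealTime-Glo reagents plated together, compound added at 5 h, luminescence monitored through 40 h at 37 C.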

[7] = A CellTox Green Cytotoxicity Assay to monitor cytotoxicity in HEK293 cells - 0 hour (AID 1224869); also: nearly all actives have a fitted effect of over 50% in size
Summary of the method: (§2)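 Tox21 screen in HEK293: membrane-impermeant cyanine dye fluoresces on binding dead-cell DNA; compound pinned 5 h post-seeding, plates held at 37 C, signal read repeatedly through 40 h.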

[8] = qHTS RealTime-Glo MT Cell Viability Assay in HepG2 cells - 40 hour (AID 1224870); also: nearly all actives have a fitted effect of over 50% in size
Summary of the method: (§3)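 Real-time viability: cells seeded at 600 per well together with NanoLuc and cell-permeant prosubstrate, compounds added after 5 h incubation. Luminescence tracked at 0, 8, 16, 24, 32 and 40 h of exposure.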

[9] = A CellTox Green Cytotoxicity Assay to monitor cytotoxicity in HEK293 cells - 40 hour (AID 1224871); also: nearly all actives have a fitted effect of over 45% in size
Summary of the method: as §2

[10] = qHTS RealTime-Glo MT Cell Viability Assay in HEK293 cells - 16 hour (AID 1224872)
Summary of the method: as §1

[11] = qHTS RealTime-Glo MT Cell Viability Assay in HepG2 cells - 8 hour (AID 1224873); also: nearly all actives have a fitted effect of over 55% in size
Summary of the method: as §3

[12] = qHTS RealTime-Glo MT Cell Viability Assay in HEK293 cells - 40 hour (AID 1224874); conditions: RealTime-Glo luminescence; max response: active compounds read low; also: nearly all actives have a fitted effect of over 50% in size
Summary of the method: (§4)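 HEK293 + NanoLuc + prosubstrate, 600 cells/well; 5 h, 37 C/5% CO2; compound 23 nL in DMSO by pintool; 37 C; luminescence read at 0, 8, 16, 24, 32 and 40 h time points.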

[13] = A CellTox Green Cytotoxicity Assay to monitor cytotoxicity in HEK293 cells - 24 hour (AID 1224875); also: series mostly up to about 77 µM; nearly all actives have a fitted effect of over 45% in size
Summary of the method: as §2

[14] = A CellTox Green Cytotoxicity Assay to monitor cytotoxicity in HepG2 cells - 16 hour (AID 1224876); also: nearly all actives have a fitted effect of over 45% in size
Summary of the method: (§5)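 Measurements at 0, 8, 16, 24, 32 and 40 h of treatment captured CellTox Green fluorescence in HepG2 cells that had been co-plated with reagent and preincubated 5 h at 37 C/5% CO2.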

[15] = qHTS RealTime-Glo MT Cell Viability Assay in HepG2 cells - 32 hour (AID 1224877); also: nearly all actives have a fitted effect of over 55% in size
Summary of the method: (§6)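 Compound treatment began 5 h after plating HepG2 cells (600/well) with NanoLuc luciferase and prosubstrate. Plates stayed at 37 C for 40 h; luminescence was captured at six time points, 0 h through 40 h.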

[16] = A CellTox Green Cytotoxicity Assay to monitor cytotoxicity in HepG2 cells - 24 hour (AID 1224878); also: nearly all actives have a fitted effect of over 45% in size
Summary of the method: as §5

[17] = A CellTox Green Cytotoxicity Assay to monitor cytotoxicity in HepG2 cells - 40 hour (AID 1224879); also: nearly all actives have a fitted effect of over 40% in size
Summary of the method: as §5

[18] = qHTS RealTime-Glo MT Cell Viability Assay in HEK293 cells - 0 hour (AID 1224880)
Summary of the method: as §4

[19] = A CellTox Green Cytotoxicity Assay to monitor cytotoxicity in HEK293 cells - 32 hour (AID 1224881); also: nearly all actives have a fitted effect of over 40% in size
Summary of the method: as §2

[20] = qHTS RealTime-Glo MT Cell Viability Assay in HepG2 cells - 24 hour (AID 1224867); also: nearly all actives have a fitted effect of over 50% in size
Summary of the method: as §6
% is scaled to controls: 0 for no effect and ±100 for the full control effect.

COC(=O)c1cccnc1
inactive: outcome [1] | outcome [2] | outcome [3] | outcome [4] | outcome [5] | Potency [6] | outcome [7] | outcome [8] | Potency [9] | Potency [10] | Potency [11] | max response [12] 0.779% and 5.01% | Potency [13] | outcome [14] | outcome [15] | Potency [16] | Potency [17] | outcome [18] | Potency [19]

CC(=O)CC(C)(C)O
inactive: outcome [1] | outcome [2] | outcome [3] | outcome [4] | outcome [5] | Potency [20] | Potency [6] | outcome [8] | Potency [9] | Potency [10] | Potency [11] | max response [12] 0.169% and 3.54% | Potency [13] | outcome [14] | outcome [15] | Potency [16] | Potency [17] | outcome [18] | Potency [19]

CC(=O)OCc1ccco1
inactive: outcome [1] | outcome [2] | outcome [3] | outcome [4] | outcome [5] | Potency [6] | outcome [8] | Potency [9] | Potency [10] | Potency [11] | max response [12] 3.13% and 20% | Potency [13] | outcome [14] | outcome [15] | Potency [16] | Potency [17] | outcome [18] | Potency [19]

CC(=O)CCC=C(C)C
inactive: outcome [1] | outcome [2] | outcome [3] | outcome [4] | outcome [5] | Potency [20] | outcome [7] | outcome [8] | Potency [9] | Potency [10] | Potency [11] | max response [12] 10.6% and -4.31% | Potency [13] | outcome [14] | outcome [15] | Potency [16] | Potency [17] | outcome [18] | Potency [19]

NCCNCCN
inactive: outcome [1] | outcome [2] | outcome [3] | outcome [4] | outcome [5] | Potency [20] | Potency [6] | outcome [7] | outcome [8] | Potency [9] | Potency [10] | Potency [11] | max response [12] -1.22% and 0.475% | Potency [13] | outcome [14] | outcome [15] | Potency [16] | outcome [18] | Potency [19]

N#Cc1ccccc1
inactive: outcome [1] | outcome [2] | outcome [3] | outcome [4] | outcome [5] | Potency [20] | Potency [6] | outcome [7] | outcome [8] | Potency [9] | Potency [10] | Potency [11] | max response [12] 6.77% and 3.17% | Potency [13] | outcome [14] | outcome [15] | Potency [16] | Potency [17] | outcome [18] | Potency [19]

CC1(C)NC(=O)NC1=O
inactive: outcome [1] | outcome [2] | outcome [3] | outcome [4] | outcome [5] | Potency [20] | Potency [6] | outcome [7] | outcome [8] | Potency [9] | Potency [10] | Potency [11] | max response [12] 4.62% and 21.9% | Potency [13] | outcome [14] | outcome [15] | Potency [16] | outcome [18] | Potency [19]

CCCCCC(=O)O
inactive: outcome [1] | outcome [2] | outcome [3] | outcome [4] | outcome [5] | Potency [6] | outcome [7] | outcome [8] | Potency [9] | Potency [10] | Potency [11] | max response [12] 18.5% and 15.2% | Potency [13] | outcome [14] | outcome [15] | Potency [16] | Potency [17] | outcome [18] | Potency [19]

CSc1ccc(Cl)cc1
inactive: outcome [1] | outcome [2] | outcome [3] | outcome [4] | Potency [20] | Potency [6] | outcome [7] | outcome [8] | Potency [9] | Potency [10] | Potency [11] | max response [12] -0.983% and -3.28% | Potency [13] | outcome [14] | outcome [15] | Potency [16] | Potency [17] | outcome [18] | Potency [19]

CCNc1cccc(C)c1
inactive: outcome [1] | outcome [2] | outcome [3] | outcome [4] | outcome [5] | Potency [6] | outcome [7] | outcome [8] | Potency [9] | Potency [10] | Potency [11] | max response [12] -1.66% and 8.48% | Potency [13] | outcome [14] | outcome [15] | Potency [16] | Potency [17] | outcome [18] | Potency [19]

O=C1C(c2[nH]c3ccccc3c2O)=Nc2ccccc21
inactive: outcome [1] | outcome [2] | outcome [3] | outcome [4] | outcome [5] | Potency [20] | Potency [6] | outcome [7] | outcome [8] | Potency [9] | Potency [10] | Potency [11] | max response [12] 4.84% | Potency [13] | outcome [14] | outcome [15] | Potency [16] | Potency [17] | outcome [18] | Potency [19]

NCCCCCCN
inactive: outcome [1] | outcome [2] | outcome [3] | outcome [4] | outcome [5] | Potency [6] | outcome [7] | outcome [8] | Potency [9] | Potency [10] | Potency [11] | max response [12] -0.521% and 1.93% | Potency [13] | outcome [14] | outcome [15] | Potency [16] | outcome [18] | Potency [19]

CC(CCl)OP(=O)(OC(C)CCl)OC(C)CCl (stereo unspecified)
inactive: outcome [1] | outcome [2] | outcome [3] | outcome [4] | outcome [5] | Potency [6] | outcome [7] | outcome [8] | Potency [9] | Potency [10] | Potency [11] | max response [12] -21.3% and -15.3% | Potency [13] | outcome [14] | outcome [15] | Potency [16] | outcome [18] | Potency [19]
